# Results as given in ChEMBL document CHEMBL3433997, “St. Jude Leishmania screening dataset” (2016).
# Biological target: Hexose transporter 1 (Plasmodium falciparum) (UniProt O97467)
# Test: ST_JUDE_LEISH: Cytotoxicity at 2uM final concentration against transgenic Leishmania Mexicana promastigotes LmPfHT that are glucose transport deficient and complemented with the Plasmodium falciparum hexose transporter. Activity is measured by DNA content using SYBR green in vitro
# Assay type: functional
row,SMILES,inhibition
1,CN(C)C(=O)c1cccc(COc2ccc(N3C(N)=NC(N)=NC3(C)C)cc2Cl)c1,1.77%
2,CC(=NNc1nc2ccccc2s1)c1ccccn1,17.9%
3,CCN(CC)CCNc1ccnc2[nH]c3ccc(C)cc3c12,0.18%
4,CCc1c[nH]c2c(N3CCCCS3(=O)=O)cc(C(=O)N[C@@H](Cc3ccccc3)[C@H](O)CNCc3cccc(OC)c3)cc12,-0.07%
5,CN1C(=O)C(=NN=C(S)N2CCOCC2)c2ccccc21,63.9%
6,c1ccc2sc(-c3csc(Nc4ccncc4)n3)nc2c1,1.09%

# Biological target: Glucose transporter (Leishmania mexicana) (UniProt O61059)
# Test: ST_JUDE_LEISH: Cytotoxicity at 2uM final concentration against transgenic Leishmania Mexicana promastigotes LmGT2 that are glucose transport deficient and complemented with the L. Mexicana glucose transporter 2. Activity is measured by DNA content using SYBR green in vitro
# Assay type: functional
row,SMILES,inhibition
1,Fc1ccc2[nH]c(-c3ccc(-c4ccc(CNCCN5CCNCC5)cc4)s3)nc2c1,-0.23%
2,O=C(Nc1ccc(-c2ccc(CN3CCNCC3)cc2)cc1)c1cccc(Cl)c1,104%
3,CN(C)CCCc1cc2c(cc1Cl)CCN2C(=O)Nc1ccc(-c2ccncc2)c2ccccc12,-3.5%
4,N=c1c2nc(-c3c(F)cccc3Cl)[nH]c(=O)c2[nH]c(=O)n1-c1ccccc1,3.34%
5,CN(C)C=Nc1ccc(OCCCCCCOc2ccc(N=CN(C)C)cc2)cc1,2.37%
6,CCC(Cc1cnc2nc(N)nc(N)c2n1)c1ccc(C(=O)N[C@@H](CCC(=O)O)C(=O)O)cc1 (stereo partly specified),3.38%
7,N#Cc1ccc(-c2ccc(C(=O)NCCCCN3CCC(c4nc5ccccc5[nH]4)CC3)cc2)cc1,2.69%
8,CCOC(=O)CNCC(=O)c1ccc(OCc2ccccc2)cc1,2.44%
9,COc1cccc(NC(=O)c2cc(Br)cc(N3CCN(c4ccncc4)CC3)c2)c1,2.41%
10,Cc1cc(C)c2oc(-c3cccc(NC(=O)c4ccc([N+](=O)[O-])o4)c3C)nc2c1,1.45%
